Data published in PubChem BioAssay (NCI).
This is part of a sample that, as a whole, favours compounds with a hit. Of some 83,000 tested, about 20% had one in any assay.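 For each line, cells grew in 96-well plates with the test compound present at a single concentration for 48 hours.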 The source made the active and inactive calls. The calls were made as follows: active = growth percent below 10; inactive = the rest.

Assays:
Assay in all cases: NCI-60 one-dose screen, 48 h (100 = growth as untreated, 0 = no growth, -100 = all killed)
Settings in all cases: 10 µM unless noted
[1] = test system: HCT-15 colon
[2] = test system: HT29 colon
[3] = test system: SNB-75 CNS
[4] = test system: SNB-19 CNS
[5] = test system: U251 CNS
[6] = test system: PC-3 prostate
[7] = test system: SK-MEL-5 melanoma
[8] = test system: UACC-62 melanoma
[9] = test system: LOX IMVI melanoma
[10] = test system: SK-MEL-28 melanoma
[11] = test system: SK-MEL-2 melanoma
[12] = test system: EKVX NSCLC
[13] = test system: SN12C renal
[14] = test system: UO-31 renal
[15] = test system: TK-10 renal
[16] = test system: ACHN renal
[17] = test system: A498 renal
[18] = test system: CCRF-CEM leukemia
[19] = test system: MOLT-4 leukemia

Measured: growth

O=C(O)c1cc2ccccc2cc1Nc1ccccc1
inactive: [1] 99.4% | [2] 117% | [3] 102% | [4] 94.6% | [5] 93.5% | [6] 95.7% | [7] 69.4% | [8] 103% | [9] 91.8% | [10] 107% | [11] 99.2% | [12] 97.6% | [13] 101% | [14] 82.5% | [15] 127% | [16] 98.8% | [17] 102% | [18] 94.1% | [19] 91.1%

CC1=C2C(=C[C@@](C)(CO)[C@@H]2OC(=O)N(C)CCN(C)C(=O)OC(C)(C)C)C(=O)[C@](C)(O)C12CC2
active: [2] 6.33% | [14] -60.4% | [16] -52.5%
inactive: [1] 21% | [3] 79.9% | [4] 72.3% | [5] 22.6% | [6] 47.7% | [7] 76.7% | [8] 84.2% | [9] 61.8% | [10] 82.3% | [11] 71.4% | [12] 78.5% | [13] 73% | [15] 68.1% | [17] 97% | [18] 74.6% | [19] 89.7%

Cc1cn(C2CC(N=[N+]=[N-])C(COP(=O)(O)OP(=O)(O)OP(=O)(O)O)O2)c(=O)[nH]c1=O (stereo unspecified)
inactive: [1] 120% | [2] 99.8% | [3] 85.3% | [4] 102% | [5] 109% | [6] 92.4% | [7] 106% | [8] 112% | [9] 101% | [10] 99.1% | [11] 107% | [12] 116% | [13] 124% | [14] 98.5% | [15] 113% | [16] 124% | [17] 131% | [19] 16.8%
active: [18] -98%

CCCCNC(=O)Oc1ccc(/C(=C(/CC)Cc2ccccc2)c2ccc(OCCCN(C)C)cc2)cc1
inactive: [1] 57.7% | [2] 15.4% | [3] 75.5% | [4] 90.7% | [5] 68.9% | [6] 81.2% | [7] 84.5% | [8] 106% | [9] 59% | [10] 95.9% | [11] 86.8% | [12] 67.5% | [13] 82.8% | [14] 60.5% | [15] 91.9% | [16] 92.5% | [17] 76.2% | [18] 77.1% | [19] 63.4%

CCc1c2cc(Cl)ccc2n2cc(Cc3ccccc3)[nH]c(=O)c12
inactive: [1] 98.9% | [2] 110% | [3] 96.9% | [4] 104% | [5] 99.5% | [6] 97.4% | [7] 104% | [8] 98.2% | [9] 98.2% | [10] 107% | [11] 97.5% | [12] 101% | [13] 101% | [14] 82.3% | [15] 120% | [16] 93.3% | [17] 102% | [18] 93.9%

COc1cc2ncnc(Oc3ccc(NC(=O)Nc4ccc(CN5CCOCC5)c(C(F)(F)F)c4)c4ccccc34)c2cc1OC
inactive: [1] 32.9% | [2] 14.2% | [3] 46% | [4] 55.2% | [5] 42.6% | [6] 40% | [8] 28% | [9] 21.5% | [11] 52.1% | [12] 16% | [15] 12.7% | [18] 20.1%
active: [7] -26.5% | [10] 2.47% | [13] 8.87% | [14] -11.9% | [16] -3.27% | [17] -11.3% | [19] -20.7%

CC(C)(C)OC(=O)N1CCN(CCn2cc(C(F)(F)F)c3c(Cl)ncnc32)CC1
active: [6] 8.61% | [9] -81% | [14] -80.8%
inactive: [1] 10.9% | [2] 23.5% | [3] 111% | [4] 37.3% | [5] 17.3% | [7] 80% | [8] 55.4% | [10] 52.8% | [11] 44.5% | [12] 101% | [13] 71.9% | [15] 115% | [16] 96.6% | [17] 103% | [18] 28.5% | [19] 23.4%

O=C(Nc1cccc([N+](=O)[O-])c1)c1ccc2ccccc2c1O
inactive: [1] 66% | [2] 93.9% | [3] 97.4% | [4] 67.6% | [5] 49.4% | [6] 51.9% | [7] 19.5% | [8] 20.4% | [9] 63.3% | [10] 93.2% | [11] 44.1% | [12] 51.9% | [13] 50.5% | [14] 49.8% | [15] 91.5% | [16] 77.6% | [17] 41.9% | [18] 39.2% | [19] 66.7%
